ID4 SMM: binds human ID4 protein on microarray; small molecule microarray, Flag-ID4 binding, fluorescence F/B; AID 624137; calls only; 31,000 tested, 1.2% active; call rule not given here;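 further: a binder raises fluorescence above local background on the spot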
Target sequence (P47928 whole entry, looked up): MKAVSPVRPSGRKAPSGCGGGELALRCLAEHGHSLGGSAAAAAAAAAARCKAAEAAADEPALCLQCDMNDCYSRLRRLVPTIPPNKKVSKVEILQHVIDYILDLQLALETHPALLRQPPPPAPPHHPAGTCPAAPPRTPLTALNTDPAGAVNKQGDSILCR
STK33 inh: inhibitors of human STK33 kinase; 27,000 tested, 0.44% active; inhibition, % at 12.5 µM; ADP-Glo luminescence, MBP substrate; Q9BYT3; in the data active means inhibition above about 20%
* marks the source's active call; other numbers are inactive results; i = inactive; . = no result given; + = active, no number. The full list was thinned out, with hits kept by preference.

SMILES | ID4 SMM | STK33 inh
O=C1N(CCS(=O)(=O)c2ccccc2)Cc2ccccc2C[C@@]12COC(c1ccc(OCCCO)cc1)=N2 | i | 2
C[C@@H]1CN([C@@H](C)CO)C(=O)CCCn2nncc2CO[C@H]1CN(C)C(=O)Nc1ccccc1F | + | 4
C[C@@H]1CN([C@H](C)CO)C(=O)c2cc(-c3cccc(F)c3)cnc2O[C@H]1CN(C)Cc1cccc(F)c1 | i | .
N#Cc1ccc2nc(C(O)C(O)c3nc4ccc(C#N)cc4[nH]3)[nH]c2c1 (stereo not given) | . | 6
C[C@@H]1CN([C@@H](C)CO)C(=O)Cc2cc(NC(=O)Nc3ccc(F)cc3)ccc2O[C@H]1CN(C)CC1CC1 | i | .
CCC(=O)N(C)C[C@@H]1Oc2cc(C#CC3CC3)ccc2S(=O)(=O)N([C@@H](C)CO)C[C@H]1C | + | .
O=C(Nc1ccc(I)cc1C(=O)NCCN1CCOCC1)c1ccccc1Cl | i | -1
C/C=C/c1ccc2c(c1)O[C@H](CN(C)S(=O)(=O)c1ccccc1OC)[C@H](C)CN([C@@H](C)CO)S2(=O)=O | + | .
C[C@H](CO)N1C[C@H](C)[C@H](CN(C)C(=O)Nc2ccc(C(F)(F)F)cc2)Oc2ccc(NC(=O)C3CCCCC3)cc2C1=O | . | -1
CC(C)C[C@@H]1NC(=O)[C@@H]2C[C@H](C(=O)NCc3ccc(F)cc3)[C@H](c3cccc(OCCO)c3)N2C1=O | i | 5
Cc1ccc(OCC(=O)Nc2cc(C(F)(F)F)ccc2N2CCOCC2)c(C)c1 | i | 5
CNC[C@H]1Oc2cc(-c3cccc(C(=O)N(C)C)c3)ccc2S(=O)(=O)N([C@H](C)CO)C[C@@H]1C | i | .
COc1cc(CNC2CCCC2)ccc1OCC(N)=O | i | 2
C[C@H]1CN([C@@H](C)CO)C(=O)c2cc(NS(=O)(=O)c3cn(C)cn3)ccc2O[C@@H]1CN(C)Cc1ccccc1 | + | .
Cc1sc2ncn(CC(=O)Nc3c(C(C)C)cccc3C(C)C)c(=O)c2c1C | i | 1
O=C(NCc1ccc(F)cc1)[C@H]1C[C@H]2C(=O)N[C@@H](Cc3ccccc3)C(=O)N2[C@H]1c1ccc(O)cc1 | . | -1
COc1ccc(N2C(=O)CC(SCC(=O)Nc3ccc(C)c(C)c3)C2=O)cc1 (stereo not given) | i | -3
O=C(/C=C/c1ccccc1)CC(=O)/C=C/c1ccccc1 | . | 0
Cc1cc(CNC(=O)c2cc(-c3ccccc3)nc3ccccc23)nn1C | i | -3
O=c1c(O[C@@H]2O[C@H](CO)[C@H](O)[C@H](O)[C@H]2O)c(-c2ccc(O)c(O)c2)oc2cc(O)cc(O)c12 | . | 5
C[C@H]1CN([C@@H](C)CO)S(=O)(=O)c2ccc(-c3cccc(C(=O)N(C)C)c3)cc2O[C@@H]1CN(C)Cc1ccc2c(c1)OCO2 | + | .
Cc1ccc(-c2nc3ccccc3[nH]2)cc1NC(=O)COc1ccc(C(C)C)cc1 | i | 1
CNC[C@H]1Oc2ccc(NS(=O)(=O)c3ccccc3)cc2CC(=O)N([C@@H](C)CO)C[C@@H]1C | i | 0
COc1ccc(C#Cc2ccc3c(c2)[C@]2(C(=O)N3)[C@H](C(=O)N3CCCCCCC3)[C@H]3C(=O)O[C@H](c4ccccc4)[C@H](c4ccccc4)N3[C@@H]2c2ccccc2OCCO)cc1 | . | 30*
CC(C)NC(=O)N(C)C[C@@H]1OCCCC[C@@H](C)Oc2ccc(NC(=O)Nc3ccc(C(F)(F)F)cc3)cc2C(=O)N([C@@H](C)CO)C[C@@H]1C | + | .
SMILES | ID4 SMM | STK33 inh
C[C@@H]1CN([C@@H](C)CO)C(=O)c2cc(NC(=O)CCCN(C)C)ccc2O[C@@H]1CN(C)Cc1ccc(C(=O)O)cc1 | + | .
C[C@@H]1CN([C@H](C)CO)C(=O)c2cc(NS(=O)(=O)c3cccs3)ccc2O[C@@H](C)CCCCO[C@@H]1CN(C)C | i | .
OC(COc1ccc2ccccc2c1Br)Cn1cnc(-c2ccccc2)c1 (stereo not given) | i | 1
Cc1noc(C)c1NC(=O)Nc1ccc2c(c1)C(=O)N([C@@H](C)CO)C[C@H](C)[C@@H](CN(C)Cc1ccccc1)O2 | . | 0
NCCCCCCNC(=O)[C@@H]1C[C@@H]2C(=O)NCC(=O)N2[C@@H]1c1cccc(OCCO)c1 | + | -3
CO[C@@H]1CN(C)C(=O)c2ccc(NC(=O)C3CC3)cc2OC[C@@H](C)N(Cc2cccnc2)C[C@H]1C | i | .
C=C1CCC2(C(=O)OC3OC(CO)C(O)C(O)C3O)CCC3(C)C(=CCC4C5(C)CC(O)C(OC6OCC(O)C(O)C6OC6OC(CO)C(O)C(O)C6O)C(C)(CO)C5CCC43C)C2C1 (stereo not given) | i | -3
COc1ccccc1NC(=O)N(C)C[C@H]1OCc2cnnn2CCCC(=O)N([C@@H](C)CO)C[C@H]1C | i | 0
COc1cccc(S(=O)(=O)N[C@@H]2C=C[C@@H](CC(=O)NC3Cc4ccccc4C3)O[C@H]2CO)c1 | i | .
C[C@@H]1CN([C@@H](C)CO)C(=O)c2cc(NC(=O)NC3CCCCC3)ccc2O[C@H]1CN(C)S(=O)(=O)c1ccccc1 | i | .
NC(=O)CN1CCN(CCN2C(=O)c3cccc4cccc(c34)C2=O)CC1 | + | -1
CO[C@@H]1CN(C)C(=O)c2ccc(NC(C)=O)cc2OC[C@@H](C)N(Cc2ccccc2F)C[C@H]1C | i | .
C=CCNC(=O)[C@@H]1[C@H]2C(=O)O[C@H](c3ccccc3)[C@H](c3ccccc3)N2[C@H](c2ccc(OCCO)cc2)[C@@]12C(=O)Nc1ccc(C#CCNC(N)=O)cc12 | i | 20*
COC1CC(OC2C(C)OC(OC3C(C)OC(OC4C(C)OCC(OC5C(O)C(O[C@H]6CC[C@@]7(C)C(=CC[C@]8(O)C7CC(OC(=O)c7ccccc7)[C@@]7(C)[C@]8(O)CC[C@@]7(O)C(C)=O)C6)OC(CO)C5OC5OC(CO)C(O)C(O)C5O)C4OC)CC3OC)CC2OC)OC(C)C1O (stereo not given in full) | i | -2
CN(C)CCCn1cc(C2=C(c3c[nH]c4ccccc34)C(=O)NC2=O)c2ccccc21 | i | 114*
C[C@@H]1CN([C@H](C)CO)C(=O)c2cc(NC(=O)CCCN(C)C)ccc2O[C@@H]1CN(C)C(=O)Nc1ccccc1 | + | .
Cc1cccc(OCC(=O)Nc2cc(-c3nc4cc(Cl)ccc4o3)ccc2C)c1 | i | 0
C[C@@H]1CN([C@@H](C)CO)S(=O)(=O)c2ccc(-c3ccc(F)cc3)cc2O[C@H]1CN(C)C | i | .
C[C@H]1CN([C@@H](C)CO)C(=O)CCCn2cc(nn2)CO[C@H]1CN(C)C(=O)Nc1ccc2c(c1)OCCO2 | . | 0
COc1ccc2nc(Nc3nc(C)c(CCC(C)C)c(=O)[nH]3)nc(C)c2c1 | i | 0
COc1c(N2CCNC(C)C2)c(F)cc2c(=O)c(C(=O)O)cn(C3CC3)c12 (stereo not given) | + | 3
O=c1c(O)c(-c2ccccc2)oc2cc(O)cc(O)c12 | . | 1
O=c1c(O)c(-c2ccccc2)oc2cc(O)ccc12 | i | 32*
COCC1=C2[C@@H](c3ccccc3)OB(O)C[C@@H]2n2c(=O)n(-c3ccccc3)c(=O)n2C1 | i | .
CCCCC/C=C\C/C=C\CCCCCCCC(=O)O | . | 0
SMILES | ID4 SMM | STK33 inh
COc1ccc(-n2c(SCC(=O)N3CCOCC3)nnc2-c2ccc(Cl)cc2)cc1 | i | 0
NC(=O)c1c(NC(=O)C2CC(=O)N(c3ccc(Cl)cc3)C2)sc2c1CCCC2 (stereo not given) | i | 3
O=C(Nc1sc2c(c1C(=O)NCc1cccnc1)CCCCC2)c1ccccc1 | + | -1
C[C@H]1CCCCO[C@H](CN(C)C(=O)CCC(F)(F)F)[C@@H](C)CN([C@@H](C)CO)C(=O)c2cc(NS(=O)(=O)c3cccs3)ccc2O1 | i | .
COc1cc(CNC23CC4CC(CC(C4)C2)C3)ccc1OCC(N)=O | + | 9
OCCCn1c(-c2ccc(Cl)cc2)cn2c3ccccc3nc12 | + | 0
Cc1noc(C)c1S(=O)(=O)N(C)C[C@@H]1OCc2cnnn2CCCC(=O)N([C@@H](C)CO)C[C@@H]1C | + | -4
O=C1c2c(O)ccc(O)c2C(=O)c2c(NCCNCCO)ccc(NCCNCCO)c21 | i | 58*
COc1ccc(CNC2C3CC4CC(C3)CC2C4)c(OC)c1C (stereo not given) | i | .
COc1cccc(-c2ccc3c(c2)O[C@@H](CN(C)C)[C@H](C)CN([C@H](C)CO)S3(=O)=O)c1 | i | .

Source: PubChem BioAssay (Broad Institute)
